TLR4-MyD88 BLA = inhibitors of human TLR4-MyD88 binding. O00206+Q99836. HeLa CL3-4 TLR4/MyD88 BLA complementation, FRET ratio. inhibition, % at 8.4 µM. actives 0.18% (n = 200,000). AID 861; in the data active means inhibition above about 25%
ABCB6 inh MLPCN = inhibitors of human ABC transporter ABCB6; fluorescence ratio to DMSO, % at 10 µM; actives 0.19% (n = 360,000); K562-ABCB6 porphyrin accumulation, flow cytometry, 1 h; hits give low values; Q9NP58;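 active means fluorescence ratio to DMSO below 75%, the collection mean minus 3 SD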;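 further: signal is porphyrin accumulated inside mitochondria; lower ratio means ABCB6 inhibition with less porphyrin fluorescence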
TLR9-MyD88 inh = blocks human TLR9 binding to MyD88. CHO BLA complementation TLR9-MyD88, CCF4 FRET ratio. inhibition, % at 4.98 µM. Q9NR96+Q99836. AID 504734. actives 0.21% (n = 340,000);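 active means inhibition above the mean over all tested compounds plus 3 SD, cut at about 21% in these data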
Myeloid diff 2 = myeloid differentiation induction. ER-HoxA9 myeloid progenitors, lysozyme-GFP differentiation, flow cytometry. actives 1% (n = 360,000). calls only at 10 µM;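 active means normalized GFP-positive differentiation at or above the plate's own cutoff, the solvent-only control mean plus 3 SD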;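 further: cells exposed to compound for four days before flow analysis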
NOD2 RIPK2 PPI = blocks binding of human NOD2 to RIPK2; CHO BLA complementation NOD2-RIPK2, CCF4 ratio; inhibition, % at 4.98 µM; actives 0.38% (n = 360,000); O43353; AID 624267; in the data active means inhibition above about 21%
Target sequence (O43353 whole entry, looked up): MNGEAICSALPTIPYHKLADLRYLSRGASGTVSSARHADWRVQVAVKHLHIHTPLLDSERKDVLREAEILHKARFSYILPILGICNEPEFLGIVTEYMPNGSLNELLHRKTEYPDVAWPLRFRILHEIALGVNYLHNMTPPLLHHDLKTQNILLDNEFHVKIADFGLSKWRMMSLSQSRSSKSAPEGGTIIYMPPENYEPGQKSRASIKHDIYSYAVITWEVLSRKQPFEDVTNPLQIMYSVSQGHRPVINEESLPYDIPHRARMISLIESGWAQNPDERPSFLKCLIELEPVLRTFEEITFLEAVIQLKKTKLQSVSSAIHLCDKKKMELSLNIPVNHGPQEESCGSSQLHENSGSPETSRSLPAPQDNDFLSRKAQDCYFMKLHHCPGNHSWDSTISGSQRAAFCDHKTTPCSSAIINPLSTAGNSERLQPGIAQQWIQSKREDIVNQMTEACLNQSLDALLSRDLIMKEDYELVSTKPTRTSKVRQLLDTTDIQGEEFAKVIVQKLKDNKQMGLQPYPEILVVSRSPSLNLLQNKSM
Myeloid diff CP1 = myeloid differentiation induction | actives 2% (n = 2,300) | ER-HoxA9 myeloid progenitors, GFP/Mac1 double-positive flow | AID 651706 | shares compounds with Myeloid diff 2 | calls only;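 active means share of green or green-and-red cells above 9 and 9% in run 1 or 4 and 3% in run 2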
GFP autofluor = flagged as fluorescent in myeloid differentiation counter-screen | shares compounds with Myeloid diff 2 | ER-HoxA9 myeloid progenitors, no estrogen, GFP autofluorescence flow cytometry; vehicle wells 0%, positive control 100% | fluorescence response, % (no concentration beside the values) | actives 7.4% (n = 2,300) | AID 651707;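 active means over 5% cells positive for green fluorescent reporter, or over 2% positive for both it and APC stain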
A number is an active result; i = inactive; ? = inconclusive; nt = not tested or not shown; + = active, no number. Rows were chosen to be rich in hits. Some 1.7% of all compounds tested hit in one or more screens of this group.

SMILES	TLR4-MyD88 BLA	ABCB6 inh MLPCN	TLR9-MyD88 inh	Myeloid diff 2	NOD2 RIPK2 PPI	Myeloid diff CP1	GFP autofluor
COC(=O)C1=C(C)Nc2nnnn2C1c1ccco1 (centres undefined)	i	i	i	nt	i	i	i
COc1ccccc1N1CCN(S(=O)(=O)CCNC(=O)C2CCCCC2)CC1	nt	i	i	i	i	nt	nt
COc1cccc(/C=C(/C#N)c2ccc(F)cc2)c1OCc1cccc(C(=O)O)c1	i	i	i	i	i	nt	nt
COC(=O)[C@@]12C[C@@H](CC(=O)N3CCSCC3)C(=O)N(Cc3cccc4ccccc34)C1=CCC(C)(C)C2	nt	nt	nt	i	i	nt	nt
O=C(OCC(=O)N1CCN(S(=O)(=O)c2ccccc2)CC1)C1CCC1	nt	i	i	i	i	nt	nt
CCc1c2c(nc3ccc(OC(=O)N4CCC(N5CCCCC5)CC4)cc13)-c1cc3c(c(=O)n1C2)COC(=O)[C@]3(O)CC	nt	i	i	?	i	nt	nt
COCCNC(=O)c1c(N)n(CCC2=CCCCC2)c2nc3ccccc3nc12	i	i	i	i	i	i	i
Cc1ccc(/C=C/C(=O)c2c(C)cc(C)[nH]c2=O)cc1	i	i	i	i	i	nt	nt
CCN1C(=O)/C(=C/c2ccc(N3CCCC3)cc2)NC1=S	i	i	i	+	i	i	93
CC1(NC(=O)c2cc(Cl)nc3ccccc23)CCS(=O)(=O)C1 (centres undefined)	nt	i	i	i	i	nt	nt
N#C/C(=C/c1cccn1-c1cccc(C(=O)O)c1)c1ccc(F)cc1	i	i	i	+	i	i	i
CC(C)N(C(=O)[C@H]1C[C@H](CC(=O)NCCCN(C)C)C(=O)N2CCc3c([nH]c4cc(-c5ccco5)ccc34)[C@]12C)C(C)C	nt	i	i	i	i	nt	nt
Cc1ccc(-c2nnc(-c3ccc(NC(=O)Cc4cccs4)cc3)o2)cc1	i	i	i	+	i	i	i
CCN(CC)CCOC(=O)c1ccc(N/C=C(/C#N)c2nc(-c3ccc(OC)c(OC)c3)cs2)cc1	nt	i	i	i	i	i	i
CCOC(=O)c1ccc(N/C=C\C(=O)c2cccc(OC)c2)cc1	i	i	i	i	i	nt	nt
COc1ccc2c(c1)[C@H]1[C@H](CO2)[C@H](c2ccccc2)[C@]2(C)C(=O)Nc3cc(Cl)ccc3C(=O)N12	nt	i	i	i	i	nt	nt
CCOC(=O)c1c(-c2ccc(C)o2)csc1NC(=O)CN1CCCCC1	i	i	i	i	i	nt	nt
CCCN(Cc1nnc(-c2cccs2)o1)C(=O)CN1C(=O)NC2(CCC(C)CC2)C1=O (centres undefined)	nt	i	i	i	i	nt	nt
S=C(c1ccc(-c2ccc(Cl)c(Cl)c2)o1)N1CCOCC1	i	i	i	i	i	nt	nt
O=C(NCc1ccccc1)c1cccc(NC(=O)C2CC2)c1	nt	i	i	i	i	nt	nt
CCCCCCCCCCn1c2c(c(=N)c3c1CCC3)CCC2	i	i	i	?	i	nt	nt
Cc1ccc(-n2c(C)nn(Cc3ccc([N+](=O)[O-])cc3)c2=O)cc1	i	i	i	i	i	nt	nt
O=C(CNS(=O)(=O)c1ccccc1)Nc1cccc([N+](=O)[O-])c1	i	i	i	+	i	i	i
Clc1cc(Cl)cc(Nc2ccccc2CN(C/C=C/c2ccc3c(c2)OCO3)Cc2ccccc2)c1	nt	i	i	i	i	i	i
O=C(c1cc2ccccc2oc1=O)N(Cc1cccc(Br)c1)C1CCS(=O)(=O)C1 (centres undefined)	nt	i	i	i	i	nt	nt
SMILES	TLR4-MyD88 BLA	ABCB6 inh MLPCN	TLR9-MyD88 inh	Myeloid diff 2	NOD2 RIPK2 PPI	Myeloid diff CP1	GFP autofluor
CCCN=C1N(CC)C[C@@H]2[C@@H]3C(=O)N(C)C(=O)[C@@H]3[C@](CC)(C(=O)OC)N12	nt	i	i	i	i	nt	nt
O=C(CNC(c1ccccc1)c1ccccc1)NCc1ccccc1Cl	nt	i	i	i	i	nt	nt
O=C(c1cc(-c2ccccc2Cl)nc2ccccc12)N1CCN(c2ccccn2)CC1	nt	i	i	i	i	i	i
CCOC(=O)C1CCN(CCC(=O)Nc2ccccc2Cl)CC1	i	i	i	i	i	i	i
CC(=O)C1=NN(c2ccccc2)C(c2cccs2)N1c1ccc(N(C)C)cc1 (centres undefined)	i	i	i	i	i	nt	nt
COc1ccc(S(=O)(=O)NC(=O)C2(C)CCN2C(=O)Cc2cc(F)ccc2F)cc1 (centres undefined)	nt	i	nt	i	i	nt	nt
CCOC(=O)c1[nH]c2ccc(Br)cc2c1NC(=O)CCN1CCCC(C)(C)C1	i	i	i	+	i	i	i
C=CCNC(=S)N1N=C(c2ccco2)CC1c1ccco1 (centres undefined)	nt	i	i	i	i	i	i
CCCCCCC1CCC(C(=O)Nn2c(C)nc3ccccc3c2=O)CC1 (centres undefined)	i	i	i	i	i	i	i
Cc1cccc(N=Nc2c(O)[nH]c3ccc(Br)cc23)c1	nt	i	i	i	i	nt	nt
CC(=Nc1ccccc1C)C1=C(O)CSC1=O	i	i	i	+	i	i	i
CN(c1ccccc1)S(=O)(=O)c1ccc(NC(=O)c2ccccc2)cc1	i	i	i	i	i	nt	nt
CCOC(=O)C1(Cc2ccccc2C)CCCN(Cc2ccc(NC(C)=O)cc2)C1 (centres undefined)	i	i	i	i	i	nt	nt
O=C(CN1CCN(S(=O)(=O)c2ccc(F)cc2)CC1)NCC1(N2CCOCC2)CCCCC1	nt	i	i	i	i	nt	nt
COc1cccc(NC(=O)Nc2ccc(Cc3ccncc3)cc2)c1	i	i	i	+	i	i	i
N/C(Cc1cccc2ccccc12)=N\OC(=O)COc1ccccc1	i	i	i	i	i	i	i
Cc1nn(Cc2ccc([N+](=O)[O-])cc2)c(=O)n1-c1ccc(Cl)cc1	i	i	i	+	i	i	i
N#C/C(=C/c1ccc(-c2ccc(S(N)(=O)=O)cc2)o1)C(=O)Nc1ccccc1	i	i	i	i	i	nt	nt
COCCCNc1nc2c(-c3ccc(Cl)cc3)nnn2c2ccccc12	i	i	i	i	i	nt	nt
CC1CCN(S(=O)(=O)c2ccc(NC(=O)c3ccncc3)cc2)CC1	nt	i	i	i	i	nt	nt
COc1cccc(CC2(CO)CCN(CC3=CC[C@H]4C[C@@H]3C4(C)C)CC2)c1	i	i	i	i	i	nt	nt
Cc1cc2c(cc1C)N(CC(=O)N1CCCC1)C(=O)CC(c1ccccc1)=N2	i	i	i	i	i	i	i
CS(=O)(=O)NCCSCc1ccco1	i	i	i	i	i	i	i
CC(C)(C)CC(C)(C)NCC(O)COc1c(F)cc(Br)cc1F (centres undefined)	i	i	i	+	i	i	i
COC(=O)C1=CC(C(=O)c2cccs2)=NN(c2ccc(OC)cc2)C1C(=O)OC (centres undefined)	i	i	i	i	i	nt	nt
CN(C)S(=O)(=O)c1cccc(C(=O)NC(=S)N(CCC#N)Cc2cccnc2)c1	i	i	i	i	i	i	i
C=CC[N+]1(CC(=O)NCc2ccc(NC(C)=O)cc2)CCOCC1	nt	i	i	i	i	nt	nt
O=C(CN1C(=O)NC2(CCCCC2)C1=O)Nc1cccc(Cl)c1Cl	nt	i	i	i	i	nt	nt
O=C(COC(=O)COc1cccc2ccccc12)NCC(F)(F)F	i	i	i	i	i	i	i

Screens (PubChem BioAssay)
